Experimental findings from PubChem BioAssay (Tox21) are described below.

Where “and” joins values, the source holds several entries; their conditions need not be identical. Equal values may be shown once. Records with an inconclusive call do not appear. The source holds several records for some structures; these can differ, active in one and inactive in another. Calls of active or inactive are those of the source. Unless noted, calls come from the whole dose curve; as a rule, active = well fitted curve in the direction sought with a large enough effect in the repeat runs; inconclusive = weak or mixed curves; inactive = no such curve, though single readings can be large; an effect the other way counts as inactive or inconclusive.

Experiment [1] can be described thus: Human pregnane X receptor (PXR) small molecule agonists, qHTS cell viability counter screen (AID 1346977). Note: nearly all actives have a fitted effect of over 50% in size. Note: potency is the fitted concentration of half-maximal effect. The method in brief: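 PXR-Luc HepG2 cells (2,000/well, 5% charcoal-stripped FBS) preincubated 5 hr, then exposed to compounds 24 hr at 37 C. Viability read in the same wells by CellTiter-Fluor fluorescence, reagent added at 23 hr, 1 hr incubation.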
For orientation: In qHTS, concentration-response curves come from the screen itself.

Experiment [2] can be described thus: Caspase-3/7 induction in HepG2 cells by small molecules, qHTS assay (AID 1346978). Note: nearly all actives have a fitted effect of over 15% in size. Note: potency is the fitted concentration of half-maximal effect. In short, it runs like this: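 Wild-type HepG2 cells (2,000/well) were settled 5 h at 37 C, 5% CO2, then exposed to compounds in DMSO for 17 h. Caspase-3/7 activity was read by luminescence 30 min after adding Caspase-Glo 3/7 reagent at room temperature.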
The nature of experiment [3]: Caspase-3/7 induction in CHO-K1 cells by small molecules, qHTS cell viability counter screen (AID 1346979). Note: nearly all actives have a fitted effect of over 35% in size. Note: potency is the fitted concentration of half-maximal effect. In short, it runs like this:
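Wild-type CHO-K1 cells (1,500/well) treated with compound after 5 h plating; after 16 h at 37C, viability read as CellTiter-Fluor fluorescence following 1 h reagent incubation, in the same wells as the caspase read.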

The nature of experiment [4]: Caspase-3/7 induction in CHO-K1 cells by small molecules, qHTS assay (AID 1346980). Note: nearly all actives have a fitted effect of over 15% in size. Note: potency is the fitted concentration of half-maximal effect. In short, it runs like this: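 Wild-type cells were seeded at 1,500 per well and settled 5 hr at 37 C, 5% CO2, then exposed to DMSO-dissolved compounds for 17 hr. Caspase-Glo 3/7 reagent was added, and luminescence was read after 30min at room temperature.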
The nature of experiment [5]: Caspase-3/7 induction in HepG2 cells by small molecules, qHTS cell viability counter screen (AID 1346981). Note: nearly all actives have a fitted effect of over 30% in size. Note: potency is the fitted concentration of half-maximal effect. In short, it runs like this: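 The parent HepG2 line is plated at 2,000 cells per well and rested 5 hr before compound pinning from DMSO stocks. Following a 16-hr treatment at 37 C, a fluorogenic live-cell substrate (CellTiter-Fluor) reports viability after 1 hr.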

Experiment [6] concerns the target Nuclear receptor subfamily 1 group I member 2 (Homo sapiens) (UniProt O75469). As to the kind of experiment: Human pregnane X receptor (PXR) small molecule agonists, qHTS assay (AID 1346982). Note: nearly all actives have a fitted effect of over 35% in size. Note: potency is the fitted concentration of half-maximal effect. The method in brief:
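After plating in 5% charcoal-stripped FBS and a 5 hr rest, PXR-Luc HepG2 cells received compounds in DMSO. Following 24 hr at 37 C, ONE-Glo was added and light output read.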

The target in experiment [7] is Acetylcholinesterase (Homo sapiens) (UniProt P22303). The experiment in a line: Acetylcholinesterase (AChE) small molecule antagonists: colormetric cell-based qHTS assay (AID 1347395; calls by dose curve; note: nearly all actives have a fitted effect of over 30% in size). The method in brief:
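SH-SY5Y cells attached overnight, exposed to compound 30 min at 37 C, then given DTNB/acetylthiocholine; after 90 min at 37 C, colorimetric thiocholine read gives cellular AChE activity.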

The target is the same in experiment [8]. As to the kind of experiment: Acetylcholinesterase (AChE) small molecule antagonists: enzyme-based qHTS assay (AID 1347397; calls by dose curve; note: nearly all actives have a fitted effect of over 55% in size; note: potency is the fitted concentration of half-maximal effect). The conditions noted are these: Potency: AChE enzyme activity inhibition. The method in brief: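 Compound or DMSO vehicle was pin-transferred onto recombinant human AChE (50 mU/mL as dispensed) and left 30 min at room temperature. Acetylthiocholine with DTNB then started the reaction, read colorimetrically 10 min later.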

For experiment [9] the target is unchanged. The experiment in a line: Acetylcholinesterase (AChE) small molecule antagonists: fluorescence cell-based qHTS assay (AID 1347398; calls by dose curve; note: nearly all actives have a fitted effect of over 50% in size; note: potency is the fitted concentration of half-maximal effect). The conditions noted are these: Potency: AChE activity. In short, it runs like this:
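Using neuroblastoma SH-SY5Y cells as the enzyme source, test chemicals are preincubated 30 min at 37 C; AChE-driven acetylthiocholine cleavage is then quantified by thiocholine-dependent Thiolite Green fluorescence after 40 min at room temperature.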

Experiment [10] shares this target. As to the kind of experiment: Acetylcholinesterase (AChE) small molecule antagonists: enzyme-based qHTS assay with human liver microsomes (AID 1347399; calls by dose curve; note: nearly all actives have a fitted effect of over 60% in size; note: potency is the fitted concentration of half-maximal effect). The conditions noted are these: Potency: qHTS inhibition. The method in brief: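 Recombinant human AChE (50 mU/mL in the enzyme mix) and human liver microsomes (0.25 mg/mL final) were preincubated with compound and NADPH (0.25 mg/mL final) for 30 min at 37 C. Acetylthiocholine/DTNB was then added; thiocholine was read colorimetrically after 10 min at room temperature.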

Experiment [11] has as its target Cytochrome P450 2D6 (Homo sapiens) (UniProt P10635). As to the kind of experiment: Cytochrome P450 Family 2 Subfamily D Member 6 (CYP2D6) small molecule antagonists: luciferase reporter qHTS assay (AID 1671196). Note: nearly all actives have a fitted effect of over 50% in size. Note: potency is the fitted concentration of half-maximal effect. The method in brief: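 Quantitative HTS of Tox21 chemicals against CYP2D6 using a luminescent proluciferin substrate. After NADPH addition, 1 h room-temperature reaction; luminescence recorded 20 min post detection reagent.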

In experiment [12] the target is Cytochrome P450 2C19 (Homo sapiens) (UniProt P33261). The experiment in a line: Cytochrome P450 Family 2 Subfamily C Member 19 (CYP2C19) small molecule antagonists: luciferase reporter qHTS assay (AID 1671197). Note: nearly all actives have a fitted effect of over 65% in size. Note: potency is the fitted concentration of half-maximal effect. In short, it runs like this:
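P450-Glo CYP2C19 system: enzyme-substrate mix with compound 10 min at room temperature, then NADPH regeneration solution, 1 h at 37C. Proluciferin-to-luciferin conversion detected by luminescence after 20 min with detection reagent; ketoconazole as positive control.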
(A reporter such as luciferase makes a cellular process visible.)

Experiment [13] concerns the target Cytochrome P450 2C9 (Homo sapiens) (UniProt P11712). As to the kind of experiment: Cytochrome P450 Family 2 Subfamily C Member 9 (CYP2C9) small molecule antagonists: luciferase reporter qHTS assay (AID 1671198). Note: nearly all actives have a fitted effect of over 50% in size. Note: potency is the fitted concentration of half-maximal effect. In short, it runs like this: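 CYP2C9 activity was measured with a P450-Glo proluciferin substrate. Enzyme–substrate mix was held with compound for 10 min at room temperature, then NADPH regeneration solution was added for 1 h at 37C. Luciferin product was read as luminescence.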

Experiment [14] addresses Cytochrome P450 1A2 (Homo sapiens) (UniProt P05177). The experiment in a line: Cytochrome P450 Family 1 Subfamily A Member 2 (CYP1A2) small molecule antagonists: luciferase reporter qHTS assay (AID 1671199). Note: nearly all actives have a fitted effect of over 50% in size. Note: potency is the fitted concentration of half-maximal effect. The method in brief:
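Quantitative high-throughput format using the P450-Glo CYP1A2 system. Reaction initiated by NADPH regeneration solution, 1 h at room temperature, then stopped with detection reagent; luminescence measured 20 min later.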

In experiment [15] the target is Voltage-gated inwardly rectifying potassium channel KCNH2 (Homo sapiens) (UniProt Q12809). As to the kind of experiment: Human Ether-a-go-go-Related Gene (hERG) channel small molecule antagonists: fluorescence cell-based qHTS assay (AID 1671200). Note: nearly all actives have a fitted effect of over 50% in size. Note: potency is the fitted concentration of half-maximal effect. In short, it runs like this: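 hERG-U2OS cells plated overnight at 37 C, loaded with FluxOR II dye 1 h at RT in dark; after 10 min, thallium stimulus added. Fluorescence (480/540 nm) read kinetically for 2 min at 1 s intervals.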
(The hERG channel carries a current that helps repolarise heart muscle cells.)

The target of experiment [16] is Cytochrome P450 3A4 (Homo sapiens) (UniProt P08684). The experiment in a line: Cytochrome P450 Family 3 Subfamily A Member 4 (CYP3A4) small molecule antagonists: luciferase reporter qHTS assay (AID 1671201). The method in brief:
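P450-Glo CYP3A4 luminescent assay: compounds preincubated 10 min at room temperature with enzyme and proluciferin substrate, NADPH regeneration added, 1 h room-temperature reaction, stopped with luciferin detection reagent; luminescence read after 20 min. Ketoconazole positive control.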

The target of experiment [17] is Nuclear receptor subfamily 1 group I member 2 (Rattus norvegicus) (UniProt Q9R1A7). The experiment in a line: Rat pregnane X receptor (rPXR) activation by small molecules, qHTS assay (AID 1346983). Note: nearly all actives have a fitted effect of over 20% in size. To be noted: rPXR luciferase reporter cells, One-Glo luminescence, 24 h; stronger effect = higher value. In short, it runs like this: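 Cell-based rPXR luciferase reporter assay, 2,000 cells per well, rested 5hr at 37 C before compound addition in DMSO, then 24 hr at 37 C. One-Glo reagent was added and luminescence read after 30 min at room temperature.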

Experiment [18] deals with Nuclear receptor subfamily 1 group I member 2 (Homo sapiens) (UniProt O75469). The experiment in a line: CYP3A4 induction through human pregnane X receptor (PXR) by small molecules, qHTS assay (AID 1346984). Note: nearly all actives have a fitted effect of over 40% in size. In short, it runs like this:
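Human PXR activation is tracked via CYP3A4 promoter-luciferase in DPX-2 (HepG2) cells. Compounds treat cells for 24hr at 37C, and luminescence is read after One-Glo.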

Experiment [19] has the same target. The experiment in a line: Human pregnane X receptor (PXR) activation by small molecules, qHTS assay (AID 1346985). Note: nearly all actives have a fitted effect of over 40% in size. The method in brief: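 DPX-2 cells (HepG2 co-transfected with a PXR response element and a CYP3A4-promoter luciferase construct) were seeded at 2,000 per well, rested 5 hr at 37C, then exposed to DMSO-dissolved compounds for 24 hr. Activation was read as luciferase luminescence.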
% is set by controls: 0 for no effect and ±100 for the full control effect.

Chain of Cytochrome P450 3A4 (Homo sapiens) (P08684 whole entry, looked up): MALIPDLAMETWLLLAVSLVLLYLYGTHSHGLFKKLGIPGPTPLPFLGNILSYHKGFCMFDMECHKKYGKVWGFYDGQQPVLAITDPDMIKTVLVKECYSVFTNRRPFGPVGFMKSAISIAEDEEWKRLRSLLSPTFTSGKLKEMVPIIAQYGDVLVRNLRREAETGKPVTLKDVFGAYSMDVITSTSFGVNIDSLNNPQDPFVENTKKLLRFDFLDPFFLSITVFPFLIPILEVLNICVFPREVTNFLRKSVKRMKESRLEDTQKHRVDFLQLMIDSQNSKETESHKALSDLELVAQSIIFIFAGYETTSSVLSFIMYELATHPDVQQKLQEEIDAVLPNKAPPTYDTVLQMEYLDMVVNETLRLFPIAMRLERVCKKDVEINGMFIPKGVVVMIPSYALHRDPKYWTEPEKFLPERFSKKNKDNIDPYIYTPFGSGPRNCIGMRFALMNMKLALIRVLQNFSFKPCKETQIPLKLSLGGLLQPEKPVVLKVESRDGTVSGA
Chain of Cytochrome P450 1A2 (Homo sapiens) (P05177 whole entry, looked up): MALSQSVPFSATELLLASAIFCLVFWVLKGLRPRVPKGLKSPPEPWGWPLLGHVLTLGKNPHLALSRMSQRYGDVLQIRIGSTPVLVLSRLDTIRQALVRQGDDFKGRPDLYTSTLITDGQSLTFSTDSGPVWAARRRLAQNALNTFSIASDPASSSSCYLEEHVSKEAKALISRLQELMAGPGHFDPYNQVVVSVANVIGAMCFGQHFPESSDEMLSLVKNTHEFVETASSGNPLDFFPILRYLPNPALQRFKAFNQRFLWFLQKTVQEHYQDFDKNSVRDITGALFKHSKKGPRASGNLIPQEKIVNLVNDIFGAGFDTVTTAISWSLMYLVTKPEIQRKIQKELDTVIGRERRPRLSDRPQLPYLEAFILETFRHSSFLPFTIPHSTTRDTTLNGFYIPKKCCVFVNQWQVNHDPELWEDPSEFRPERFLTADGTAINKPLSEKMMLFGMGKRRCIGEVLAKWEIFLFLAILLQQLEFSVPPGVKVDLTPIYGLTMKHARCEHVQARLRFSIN
Chain of Cytochrome P450 2C9 (Homo sapiens) (P11712 whole entry, looked up): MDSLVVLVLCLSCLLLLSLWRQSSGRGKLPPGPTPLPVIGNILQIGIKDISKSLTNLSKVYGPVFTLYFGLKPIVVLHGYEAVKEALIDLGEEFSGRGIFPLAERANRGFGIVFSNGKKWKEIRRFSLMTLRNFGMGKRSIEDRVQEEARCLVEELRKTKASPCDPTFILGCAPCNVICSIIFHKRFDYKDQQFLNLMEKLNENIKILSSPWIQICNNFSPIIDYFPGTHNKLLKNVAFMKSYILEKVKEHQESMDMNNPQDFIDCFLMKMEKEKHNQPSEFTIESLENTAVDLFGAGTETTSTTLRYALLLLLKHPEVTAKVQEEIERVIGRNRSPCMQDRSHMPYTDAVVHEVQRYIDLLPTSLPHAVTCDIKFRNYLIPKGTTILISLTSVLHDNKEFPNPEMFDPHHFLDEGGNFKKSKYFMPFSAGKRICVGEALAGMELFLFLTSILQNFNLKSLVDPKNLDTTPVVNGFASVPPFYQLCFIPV
Chain of Nuclear receptor subfamily 1 group I member 2 (Homo sapiens) (O75469 whole entry, looked up): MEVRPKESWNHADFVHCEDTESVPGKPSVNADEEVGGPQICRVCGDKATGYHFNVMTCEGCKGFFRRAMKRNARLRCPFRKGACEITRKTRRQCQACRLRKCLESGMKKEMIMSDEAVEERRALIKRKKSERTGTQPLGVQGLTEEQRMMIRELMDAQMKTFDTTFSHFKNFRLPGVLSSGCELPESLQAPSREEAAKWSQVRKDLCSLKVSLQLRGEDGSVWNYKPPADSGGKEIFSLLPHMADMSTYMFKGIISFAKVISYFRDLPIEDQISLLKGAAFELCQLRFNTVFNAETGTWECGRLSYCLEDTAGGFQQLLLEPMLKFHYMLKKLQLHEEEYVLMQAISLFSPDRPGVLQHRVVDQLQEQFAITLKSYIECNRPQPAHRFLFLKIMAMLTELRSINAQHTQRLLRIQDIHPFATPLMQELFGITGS
Chain of Cytochrome P450 2D6 (Homo sapiens) (P10635 whole entry, looked up): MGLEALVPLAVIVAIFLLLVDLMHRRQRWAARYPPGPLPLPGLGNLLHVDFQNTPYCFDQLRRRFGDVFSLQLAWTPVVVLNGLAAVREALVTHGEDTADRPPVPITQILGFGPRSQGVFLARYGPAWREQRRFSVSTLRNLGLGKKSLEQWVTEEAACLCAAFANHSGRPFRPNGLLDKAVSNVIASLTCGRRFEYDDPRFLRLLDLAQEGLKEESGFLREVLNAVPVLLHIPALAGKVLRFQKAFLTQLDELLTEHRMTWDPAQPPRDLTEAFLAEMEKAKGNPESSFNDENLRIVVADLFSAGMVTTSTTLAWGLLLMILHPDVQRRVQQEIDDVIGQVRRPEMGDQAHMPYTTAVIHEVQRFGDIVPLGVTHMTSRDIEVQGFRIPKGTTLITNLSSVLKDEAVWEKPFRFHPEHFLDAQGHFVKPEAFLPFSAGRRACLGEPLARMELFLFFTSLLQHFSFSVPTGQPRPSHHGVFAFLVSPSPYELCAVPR
Chain of Acetylcholinesterase (Homo sapiens) (P22303 whole entry, looked up): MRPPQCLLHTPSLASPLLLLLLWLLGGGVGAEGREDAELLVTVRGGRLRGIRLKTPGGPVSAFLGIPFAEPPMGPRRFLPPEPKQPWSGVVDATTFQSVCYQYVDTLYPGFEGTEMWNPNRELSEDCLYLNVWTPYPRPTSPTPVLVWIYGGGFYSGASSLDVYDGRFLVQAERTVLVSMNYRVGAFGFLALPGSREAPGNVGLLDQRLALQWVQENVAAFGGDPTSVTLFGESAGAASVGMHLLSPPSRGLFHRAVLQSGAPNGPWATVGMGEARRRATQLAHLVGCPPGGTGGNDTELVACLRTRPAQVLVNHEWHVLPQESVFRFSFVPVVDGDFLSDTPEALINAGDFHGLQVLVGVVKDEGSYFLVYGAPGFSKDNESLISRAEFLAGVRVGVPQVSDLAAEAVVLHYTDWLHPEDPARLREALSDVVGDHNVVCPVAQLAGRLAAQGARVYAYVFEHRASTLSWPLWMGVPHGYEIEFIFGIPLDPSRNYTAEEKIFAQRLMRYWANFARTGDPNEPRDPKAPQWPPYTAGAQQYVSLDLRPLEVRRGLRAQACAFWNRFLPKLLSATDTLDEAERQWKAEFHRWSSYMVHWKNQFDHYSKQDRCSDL
Chain of Cytochrome P450 2C19 (Homo sapiens) (P33261 whole entry, looked up): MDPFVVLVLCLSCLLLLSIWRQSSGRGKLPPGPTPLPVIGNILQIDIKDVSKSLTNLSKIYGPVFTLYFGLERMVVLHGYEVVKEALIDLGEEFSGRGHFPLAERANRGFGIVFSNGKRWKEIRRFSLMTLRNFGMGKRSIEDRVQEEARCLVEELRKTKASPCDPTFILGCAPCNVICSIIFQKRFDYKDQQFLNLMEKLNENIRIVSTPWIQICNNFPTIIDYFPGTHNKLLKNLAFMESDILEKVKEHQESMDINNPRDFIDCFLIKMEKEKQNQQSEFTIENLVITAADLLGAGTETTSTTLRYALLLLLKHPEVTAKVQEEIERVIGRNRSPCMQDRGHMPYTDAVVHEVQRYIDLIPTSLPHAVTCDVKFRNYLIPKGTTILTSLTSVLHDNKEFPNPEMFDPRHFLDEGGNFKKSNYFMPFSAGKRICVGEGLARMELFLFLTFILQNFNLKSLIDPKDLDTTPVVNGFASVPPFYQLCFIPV
Chain of Voltage-gated inwardly rectifying potassium channel KCNH2 (Homo sapiens) (Q12809 whole entry, looked up): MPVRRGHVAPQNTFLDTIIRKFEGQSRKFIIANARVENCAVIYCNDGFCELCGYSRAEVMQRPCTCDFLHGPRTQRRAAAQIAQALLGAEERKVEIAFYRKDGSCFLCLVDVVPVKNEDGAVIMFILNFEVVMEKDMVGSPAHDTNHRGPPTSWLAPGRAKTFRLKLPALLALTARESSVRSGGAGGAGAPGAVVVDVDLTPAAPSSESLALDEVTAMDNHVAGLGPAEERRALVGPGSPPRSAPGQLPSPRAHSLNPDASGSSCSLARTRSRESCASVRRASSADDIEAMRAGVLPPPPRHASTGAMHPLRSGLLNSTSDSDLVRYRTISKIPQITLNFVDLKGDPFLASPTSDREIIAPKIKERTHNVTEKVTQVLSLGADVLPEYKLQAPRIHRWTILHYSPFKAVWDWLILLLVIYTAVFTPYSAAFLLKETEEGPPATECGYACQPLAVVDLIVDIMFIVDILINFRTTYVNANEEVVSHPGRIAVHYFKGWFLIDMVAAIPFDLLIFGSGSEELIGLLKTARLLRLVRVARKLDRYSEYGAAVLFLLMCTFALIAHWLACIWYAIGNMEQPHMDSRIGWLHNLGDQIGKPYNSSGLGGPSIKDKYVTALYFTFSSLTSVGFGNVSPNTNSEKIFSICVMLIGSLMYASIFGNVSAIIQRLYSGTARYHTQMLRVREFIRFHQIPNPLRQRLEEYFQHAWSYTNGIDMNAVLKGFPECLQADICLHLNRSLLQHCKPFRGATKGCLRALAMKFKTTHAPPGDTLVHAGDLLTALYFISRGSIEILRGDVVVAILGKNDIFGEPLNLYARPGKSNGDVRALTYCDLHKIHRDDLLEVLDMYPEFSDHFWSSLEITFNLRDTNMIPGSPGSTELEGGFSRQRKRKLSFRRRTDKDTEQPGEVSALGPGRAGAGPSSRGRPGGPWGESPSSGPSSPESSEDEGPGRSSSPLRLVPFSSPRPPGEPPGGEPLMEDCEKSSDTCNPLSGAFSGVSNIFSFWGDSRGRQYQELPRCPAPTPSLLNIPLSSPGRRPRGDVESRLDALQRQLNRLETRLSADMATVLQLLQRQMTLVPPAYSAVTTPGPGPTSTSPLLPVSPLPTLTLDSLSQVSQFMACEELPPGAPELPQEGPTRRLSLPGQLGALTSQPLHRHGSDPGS

Take `C[N+](C)(C)CC(=O)[O-]`: the Potency entry in experiment [1], in [2], in experiment [3], in experiment [4], in experiment [5] and in [6] was “inactive” in each case. Moreover, the Potency entry in experiment [7], in [8], in experiment [9], in experiment [10], in experiment [11] and in experiment [12] was “inactive” each time. Moreover, the Potency result in [13], in [14], in experiment [15] and in experiment [16] was “inactive” in each case.

For the compound `Oc1ccc(Cl)cc1Cc1ccccc1`, the Potency was 70.8 µM (active) and inactive in [1]; 53.6 µM (active) in experiment [2]; 55.1 µM (active) in experiment [3]; 61.9 µM (active) and inactive in experiment [5]; 61.1 µM (active) and 19.6 µM (active) and inactive in [6]; 67.8 µM (active) and inactive in [11]. Moreover, the Potency in [12] was 3.56 µM (active) and 1.61 µM (active) and 2.19 µM (active); in [13] it was 25.2 µM (active) and 12.1 µM (active) and 9.77 µM (active); in [14], 44.8 µM (active) and 33 µM (active) and 30.9 µM (active). Besides, the Potency result in experiment [4], in experiment [18], in experiment [7], in experiment [8], in experiment [9] and in [10] was “inactive” in each case. For the same compound, in experiment [15], the Potency result was “inactive”. The max activation in experiment [17] was -2.22% (inactive). The result in experiment [19] was inactive.

Turning to `ClC(Cl)(Cl)c1ccccc1`, the Potency entry in experiment [1], in [2], in experiment [3], in experiment [4], in experiment [5] and in [6] was “inactive” throughout. For the same compound, the Potency entry in [7], in experiment [8], in experiment [9], in [10], in experiment [11] and in experiment [13] was “inactive” throughout. Moreover, the Potency entry in [14], in [15] and in experiment [16] was “inactive” throughout. Also, in [12], the Potency was 89.5 µM (active) and inactive.

Consider `CCCCSP(=O)(SCCCC)SCCCC`, for which the Potency entry in experiment [1], in experiment [2], in [3], in [4], in [5] and in [8] was “inactive” in each case. Moreover, the Potency result in [15] is “inactive”. For the same compound, the Potency is 23.8 µM (active) in experiment [6]; 5.51 µM (active) and 5.03 µM (active) in experiment [10]; 7.78 µM (active) and 2.52 µM (active) in experiment [12]; 8.73 µM (active) and 3.17 µM (active) in experiment [13]; 21.9 µM (active) and 12.6 µM (active) in experiment [14].

`CCCCCCCC[N+](C)(CCCCCCCC)CCCCCCCC`: the Potency in experiment [1] is 30.6 µM (active) and 5.45 µM (active) and 13.7 µM (active); in [2], 54.4 µM (active) and 15.4 µM (active); in experiment [3] it was 13.7 µM (active) and 4.86 µM (active) and 6.11 µM (active); in [4], 12.2 µM (active) and 13.7 µM (active); in [5] it was 61 µM (active) and 15.4 µM (active) and 21.7 µM (active); in [6], 12.2 µM (active) and 2.44 µM (active). For the same compound, the Potency was 79.5 µM (active) and inactive and 71 µM (active) in experiment [8]; 63.2 µM (active) and inactive and 79.6 µM (active) in experiment [9]; 28.2 nM (active) and 56.5 nM (active) and 564 nM (active) in experiment [11]; 5.63 µM (active) and 3.56 µM (active) and 31.7 µM (active) in experiment [12]; 28.2 µM (active) and 2.83 µM (active) and 35.6 µM (active) in experiment [13]; 39.8 µM (active) and 35.6 µM (active) in [14]. Moreover, in experiment [15], the Potency was 21.8 nM (active) and 39 nM (active) and 977 nM (active). Also, the Potency entry in [7] and in experiment [10] was “inactive” in each case.
